Measurements reported in the supplement of paper PMC6522484.
± gives the standard deviation of the averaged measurements.

What was measured:
DLD1 [1] = test: cell viability (CellTiter-Glo) relative to plate median (fraction of plate median); higher = more viable cells; details: 5 µM; treatment time 24 h; reporter: 7TFP
Procedure, shortened: (§1)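 Two independent replicates were averaged for each reported value. Library compounds were applied at a final 5 µM for 24 h to colorectal cancer cell lines stably expressing lentiviral TCF/Wnt firefly luciferase reporters. Firefly luciferase or CellTiterGlo luminescence from each well was normalised to the plate median.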

HCT116 = test: as above; details: 5 µM; treatment time 24 h; reporter: TCF4/Wnt
Procedure, shortened: as §1

SW480 [2] = test: as above; details: 5 µM; treatment time 24 h; reporter: 7TFP
Procedure, shortened: as §1

DLD1 [3] = test: TCF/Wnt firefly luciferase reporter signal relative to plate median (fraction of plate median); higher = higher Wnt reporter signal; details: 5 µM; treatment time 24 h; reporter: 7TFP
Procedure, shortened: as §1

SW480 [4] = test: as above; details: 5 µM; treatment time 24 h; reporter: 7TFP
Procedure, shortened: as §1

Compound	cell viability (DLD1 [1])	cell viability (HCT116)	cell viability (SW480 [2])	TCF/Wnt firefly luciferase reporter signal (DLD1 [3])	TCF/Wnt firefly luciferase reporter signal (SW480 [4])
CC(C)CCC[C@@H](C)[C@H]1CC[C@H]2[C@@H]3C(=O)C=C4C[C@@H](O)CC[C@]4(C)[C@H]3CC[C@]12C	1.1 ± 0.092	0.99	1.04 ± 0.1	0.959 ± 0.018	1.01 ± 0.027
Cc1cc2cc3c(C)cc(=O)oc3c(C)c2o1	1.07 ± 0.021	0.954 ± 0.034	1 ± 0.022	1.14 ± 0.11	0.895 ± 0.037
CO[C@@]1(NC(=O)CSCC#N)C(=O)N2C(C(=O)O)=C(CSc3nnnn3C)CS[C@@H]21	0.998 ± 0.031	1.11 ± 0.057	0.9035 ± 0.0021	0.928 ± 0.023	1.02
COc1ccc(-c2cc(=O)c3c(OC)c(OC)c(OC)c(OC)c3o2)cc1	1 ± 0.064	0.932 ± 0.059	1.05 ± 0.05	1.13 ± 0.042	0.961 ± 0.0028
CC1(C)S[C@@H]2[C@H](NC(=O)Cc3ccccc3)C(=O)N2[C@H]1C(=O)O	0.914 ± 0.0057	0.968 ± 0.025	1.02 ± 0.067	1.16 ± 0.11	0.949 ± 0.14
CN(C)c1ccc(O)c2c1C[C@H]1C[C@H]3[C@H](N(C)C)C(O)=C(C(N)=O)C(=O)[C@@]3(O)C(O)=C1C2=O	0.991 ± 0.0099	1.03 ± 0.09	0.943 ± 0.048	1.05 ± 0.042	1.08 ± 0.085
CN1CCN(CC(=O)N2c3ccccc3C(=O)Nc3cccnc32)CC1	0.944 ± 0.022	1 ± 0.067	0.9405 ± 0.0035	0.796 ± 0.014	0.813 ± 0.0099
O=C(/C=C/c1ccccc1)c1ccc(O[C@@H]2O[C@H](CO)[C@@H](O)[C@H](O)[C@H]2O)cc1O	0.947 ± 0.022	0.83 ± 0.04	0.978 ± 0.018	1.02 ± 0.036	1.13 ± 0.057
Nc1c2c(nc3ccccc13)CCCC2	1.04	0.997 ± 0.018	0.946 ± 0.014	0.999 ± 0.016	0.943 ± 0.015
CCOC(=O)[N-]c1c[n+](N2CCOCC2)no1	1.065 ± 0.0071	1.01 ± 0.089	1.02 ± 0.035	0.984 ± 0.037	1.11 ± 0.078
NS(=O)(=O)c1cc2c(cc1Cl)N=C(CSCc1ccccc1)NS2(=O)=O	0.974 ± 0.079	1.08 ± 0.014	0.974 ± 0.066	0.861 ± 0.04	1.03 ± 0.042
C[N+](C)(C)CCOP(=O)(O)OP(=O)([O-])OC[C@H]1O[C@@H](n2ccc(N)nc2=O)[C@H](O)[C@@H]1O	0.923 ± 0.1	0.942 ± 0.016	1.01 ± 0.017	1.01 ± 0.096	1.04 ± 0.028
COc1cccc2c1C(=O)c1c(O)c3c(c(O)c1C2=O)CC(O)(C(C)O)CC3OC1CC(NC=O)C(O)C(C)O1 (stereo not given) [Baumycin C2]	1.02 ± 0.035	1.005 ± 0.0071	1 ± 0.036	1.17 ± 0.12	1.05 ± 0.014
O=C(O)c1cc(O)c2c(c1)[C@H]([C@H]1c3cc(C(=O)O)cc(O)c3C(=O)c3c(O[C@@H]4O[C@H](CO)[C@@H](O)[C@H](O)[C@H]4O)cccc31)c1cccc(O[C@@H]3O[C@H](CO)[C@@H](O)[C@H](O)[C@H]3O)c1C2=O	0.943 ± 0.028	0.967 ± 0.12	1.01 ± 0.018	1.08 ± 0.19	1.01 ± 0.071
Cc1oc(C(C)O)c2c1C(=O)c1c(O)cccc1C2=O (stereo not given) [Bhimamycin A]	1.14 ± 0.014	0.958 ± 0.06	1.23 ± 0.13	0.9925 ± 0.0092	1.07 ± 0.042
Oc1ccc2c(c1)OC[C@]1(O)Cc3cc(O)c(O)cc3[C@H]21	1.01 ± 0.044	0.929 ± 0.085	0.936 ± 0.0014	1.15 ± 0.11	0.909 ± 0.024
CCCCC1C(=O)N(c2ccccc2)N(c2ccc(O)cc2)C1=O (stereo not given)	0.923 ± 0.015	0.873 ± 0.038	0.898 ± 0.028	1.21 ± 0.057	1.02 ± 0.05
CC(=O)OC/C=C(\C)CC/C=C(\C)CC/C=C(\C)CC/C=C(\C)CC/C=C(\C)CC/C=C(\C)CC/C=C(\C)CC/C=C(\C)CCC=C(C)C	1.04 ± 0.042	0.96 ± 0.085	1.06 ± 0.028	0.807 ± 0.072	1.02 ± 0.057
FC(F)(F)C(Cl)Br (stereo not given)	0.964 ± 0.035	0.898 ± 0.011	0.9715 ± 0.0035	1.02 ± 0.028	1.1 ± 0.092
O=C(O)[C@@H](O)[C@H](O)[C@H](O)[C@@H](O)C(=O)O	0.971 ± 0.023	1.03 ± 0.05	1 ± 0.051	1.06 ± 0.035	1.03 ± 0.028
CC(C)CCC[C@@H](C)[C@H]1CC[C@H]2[C@@H]3CC=C4CC(=O)CC[C@]4(C)[C@H]3CC[C@]12C	1 ± 0.026	1.015 ± 0.0071	1.03 ± 0.048	0.979 ± 0.13	0.974 ± 0.19
NS(=O)(=O)c1cc2c(cc1Cl)NC(C(Cl)Cl)NS2(=O)=O (stereo not given)	0.977 ± 0.047	1.06 ± 0.078	0.973 ± 0.0028	1.11 ± 0.29	0.991 ± 0.013
CCN(CC)CCOC(=O)C(c1ccccc1)C1CCCCC1 (stereo not given)	0.986 ± 0.0071	0.938 ± 0.13	0.978 ± 0.046	0.996 ± 0.0057	1.05 ± 0.075
C1N2CN3CN1CN(C2)C3	1.04 ± 0.085	1.08 ± 0.12	0.978 ± 0.028	0.985 ± 0.05	1.02 ± 0.028
CC(C)c1ncc(Cc2ccccc2)[nH]c1=O [Phevalin]	1.14 ± 0.22	1.07 ± 0.014	1.004 ± 0.0078	0.982 ± 0.019	0.922 ± 0.12
Clc1ccc(C(c2ccccc2Cl)C(Cl)Cl)cc1 (stereo not given)	0.937 ± 0.013	0.895 ± 0.15	0.981 ± 0.041	1.11 ± 0.021	1.03 ± 0.17
CCN(CC)CC(=O)Nc1c(C)cccc1C	1.05	1.1 ± 0.021	1.02 ± 0.021	1.06 ± 0.05	1.03 ± 0.021
O=c1cccc2ccc(O)c(O)c2c1O	0.975 ± 0.012	0.994 ± 0.11	0.966 ± 0.033	0.994 ± 0.079	1.06 ± 0.042
CCOc1ccc2nc(S(N)(=O)=O)sc2c1	0.972 ± 0.054	0.896 ± 0.15	0.961 ± 0.014	0.704 ± 0.088	0.891 ± 0.091
O=C1CC[C@]23/C=C/C(=O)NCCCCNCCCNC(=O)/C=C/c4ccc(c2c4)O[C@@H]3C1	1.03 ± 0.014	1.06 ± 0.057	1.01 ± 0.024	1.01 ± 0.056	1.04 ± 0.042
